EPAC2 antag: human EPAC2 antagonism, validation; Q8WZA2; EPAC2 Rap1B BODIPY-GDP exchange, fluorescence; Potency, µM (top dose mostly 112 µM), for the others: at the highest dose activity, negative = inhibition, actives largely listed as inhibitors; 16,000 compounds, 1.7% hits; AID 1645886;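 also: 100% = activation by cAMP agonist control; nearly all actives have a fitted effect of over 40% in size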
Target sequence (Q8WZA2 whole entry, looked up): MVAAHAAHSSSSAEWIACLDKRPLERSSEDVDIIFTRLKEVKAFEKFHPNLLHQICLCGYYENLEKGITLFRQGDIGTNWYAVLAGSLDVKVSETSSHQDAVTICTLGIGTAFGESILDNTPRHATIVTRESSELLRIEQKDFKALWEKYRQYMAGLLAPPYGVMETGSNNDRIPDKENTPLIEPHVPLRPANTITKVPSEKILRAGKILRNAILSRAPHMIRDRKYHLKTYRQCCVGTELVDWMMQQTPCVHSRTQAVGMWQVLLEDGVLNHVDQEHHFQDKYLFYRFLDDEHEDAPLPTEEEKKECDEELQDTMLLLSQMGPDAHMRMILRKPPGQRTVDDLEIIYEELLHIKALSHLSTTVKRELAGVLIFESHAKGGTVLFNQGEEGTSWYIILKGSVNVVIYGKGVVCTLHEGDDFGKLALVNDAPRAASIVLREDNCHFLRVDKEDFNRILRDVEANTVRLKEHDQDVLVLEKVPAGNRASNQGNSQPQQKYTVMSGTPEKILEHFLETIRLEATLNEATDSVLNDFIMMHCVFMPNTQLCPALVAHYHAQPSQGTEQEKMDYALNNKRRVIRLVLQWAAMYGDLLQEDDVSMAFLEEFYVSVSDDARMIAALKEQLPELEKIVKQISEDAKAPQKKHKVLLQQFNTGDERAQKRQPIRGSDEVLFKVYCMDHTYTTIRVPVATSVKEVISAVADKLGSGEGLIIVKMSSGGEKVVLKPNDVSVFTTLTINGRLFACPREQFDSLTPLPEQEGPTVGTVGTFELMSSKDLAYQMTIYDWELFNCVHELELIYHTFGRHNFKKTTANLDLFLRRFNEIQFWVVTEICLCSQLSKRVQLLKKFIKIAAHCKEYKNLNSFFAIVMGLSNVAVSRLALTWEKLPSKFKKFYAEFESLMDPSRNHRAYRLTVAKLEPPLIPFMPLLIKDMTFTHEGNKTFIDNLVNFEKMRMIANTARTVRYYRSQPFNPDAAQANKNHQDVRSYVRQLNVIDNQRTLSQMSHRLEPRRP
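Fluorescent exchange read-out: 100 nM EPAC2 with 250 nM RAP1B–BODIPY-GDP and 50 uM GDP; BODIPY-GDP release lowers fluorescence. Read at 480/540 nm every 5 min for 30 min at room temperature; normalized to 6.5 mM cAMP.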
EPAC1 ag val: human EPAC1 agonism, validation. EPAC1 Rap1b BODIPY-GDP exchange, fluorescence. Potency, µM, for the others: max response, positive = active, hits mostly activators. 16,000 compounds, 1% hits. AID 1645883; also: nearly all actives have a fitted effect of over 70% in size
Active calls of the source: *; [ ] = dose if it differs, or a comment. Most compounds without a hit are left out; they make up all but 3.1% or so of the library. Calls follow the shape of the dose curve; as a rule, active = well fitted curve in the direction sought with a large enough effect; inconclusive = small, poorly fitted or top-dose-only effect, or another doubt; inactive = no such curve, though single readings can be large; an effect the other way counts as inactive or inconclusive. Unless noted, % is scaled to controls: 0 for no effect and ±100 for the full control effect; potency is read from the fitted curve at half-maximal effect.

How did Cc1cnc(SCc2ccccn2)nc1C1CCCN(C(=O)c2cccc(-c3cccc(F)c3)c2)C1 (stereo unspecified) do in these assays?
EPAC2 antag: inconclusive; EPAC1 ag val: 15%

Results for COc1cc(=O)n2c(c1C(=O)N(C)Cc1nccs1)CCN(Cc1cc(C)cc(C)c1)CC2 ?
EPAC2 antag: 6%; EPAC1 ag val: -13%

Results for CCc1nc(CN2CCOc3ccc(C(O)C4CCCCC4)cc3C2)c(C)[nH]1 (stereo unspecified) ?
EPAC2 antag: -15%; EPAC1 ag val: -4%

How did Cc1noc(C)c1-c1nc(N(C)Cc2ccco2)c2ccccc2n1 do in these assays?
EPAC2 antag: 20µM*; EPAC1 ag val: inconclusive

What do the screens show for `Clc1ccc(-n2cccc2CN2CCOc3ccc(CN4CCOCC4)cc3C2)nc1`?
EPAC2 antag: -1%; EPAC1 ag val: -10%

What do the screens show for `OC1(c2cccnc2)CCN(Cc2ccc3c(c2)CN(Cc2cccc(C(F)(F)F)c2)CCO3)CC1`?
EPAC2 antag: -29%; EPAC1 ag val: 18%

What do the screens show for `OCC1OC(Oc2cccc3cccnc23)C(O)C(O)C1O` (stereo unspecified)?
EPAC2 antag: -7%; EPAC1 ag val: 1%

How did COc1ccc2[nH]cc(CCNc3nc(-c4cccc(C#N)c4)nc4ccccc34)c2c1 do in these assays?
EPAC2 antag: -28%; EPAC1 ag val: 112µM*

What do the screens show for `CC(=O)OC1CC[C@]2(C)C(CC[C@@]3(C)C2C(=O)C=C2C4C(C)C(C)CC[C@@]4(C(=O)O)CCC23C)C1(C)C` (stereo partly specified)?
EPAC2 antag: -20%; EPAC1 ag val: -189%

How did CCC(C)(C)C(=O)O[C@@H]1C[C@@H](C)C=C2C=C[C@H](C)[C@H](CC[C@@H]3C[C@@H](O)CC(=O)O3)[C@H]21 do in these assays?
EPAC2 antag: 50µM*; EPAC1 ag val: -43%

How did C/C1=C2N=C(/C=C3N=C(/C(C)=C4\[N-][C@@](C)([C@@H]5N=C1[C@](C)(CCC(=O)NCC(C)OP(=O)(O)O[C@H]1[C@@H](O)[C@@H](n6cnc7cc(C)c(C)cc76)O[C@@H]1CO)[C@H]5CC(N)=O)[C@@](C)(CC(N)=O)[C@@H]4CCC(N)=O)[C@@](C)(CC(N)=O)[C@@H]\3CCC(N)=O)C(C)(C)[C@@H]/2CCC(N)=O.CC(=O)O.[Co] (stereo partly specified) do in these assays?
EPAC2 antag: 79µM*; EPAC1 ag val: -44%

Results for CCC1C(=O)NCCN1Cc1ccc2c(c1)CN(Cc1cccc(OC)c1OC)CCO2 (stereo unspecified) ?
EPAC2 antag: -6%; EPAC1 ag val: 7%

Results for C=C(NC(=O)C(=C)NC(=O)c1csc(C2=N[C@@H]3c4csc(n4)[C@H]4NC(=O)c5csc(n5)[C@H]([C@](C)(O)[C@@H](C)O)NC(=O)[C@H]5CSC(=N5)C(=CC)NC(=O)C([C@@H](C)O)NC(=O)c5csc(n5)[C@]3(CC2)NC(=O)[C@H](C)NC(=O)C(=C)NC(=O)[C@H](C)NC(=O)C([C@@H](C)CC)NC2C=Cc3c([C@H](C)O)cc(nc3C2O)C(=O)O[C@@H]4C)n1)C(N)=O (stereo partly specified) ?
EPAC2 antag: 0%[56.6 µM]; EPAC1 ag val: -16%

How did CC(C)N1CCN(c2ccc(OC[C@H]3CO[C@](Cn4cncn4)(c4ccc(Cl)cc4Cl)O3)cc2)CC1 do in these assays?
EPAC2 antag: -8%[56.6 µM]; EPAC1 ag val: -3%

Results for NCCC[C@H](N)C(=O)O ?
EPAC2 antag: 4%; EPAC1 ag val: 6%

Results for CN1CCN(CCCN2c3ccccc3Sc3ccccc32)CC1 ?
EPAC2 antag: 3%; EPAC1 ag val: 9%

What do the screens show for `COCC(=O)N1CCC2(CCCN(C(=O)Nc3cccc(C#N)c3)C2)CC1`?
EPAC2 antag: -21%; EPAC1 ag val: -33%

How did O=C([C@@H]1C[C@@H](Sc2nc3ccccc3[nH]2)CN1Cc1ccc(C(F)(F)F)cc1)N1CCN(c2ccccc2F)CC1 do in these assays?
EPAC2 antag: -31%; EPAC1 ag val: -13%

What do the screens show for `O=C(CO)[C@@H](O)[C@H](O)[C@H](O)CO`?
EPAC2 antag: 9%; EPAC1 ag val: -71%

How did Cc1c(C)c2c(c(C)c1OC(=O)CCC(=O)OCCO)CC[C@@](C)(CCC[C@H](C)CCC[C@H](C)CCCC(C)C)O2 do in these assays?
EPAC2 antag: 43%; EPAC1 ag val: -240%

Results for Cc1ccccc1CN1[C@H](C)[C@H](c2ccccc2)OCCS1(=O)=O ?
EPAC2 antag: inconclusive; EPAC1 ag val: 4%

What do the screens show for `CN1CCN(c2ncc3nc(CCc4ccccc4)c(=O)n(Cc4cccs4)c3n2)CC1`?
EPAC2 antag: -20%; EPAC1 ag val: 100µM*

How did CCC(=O)c1ccc(O)cc1 do in these assays?
EPAC2 antag: 16%; EPAC1 ag val: -12%

How did Nc1c(S(=O)(=O)O)cc(Nc2ccc(Nc3nc(Cl)nc(Nc4ccc(S(=O)(=O)O)cc4)n3)c(S(=O)(=O)O)c2)c2c1C(=O)c1ccccc1C2=O do in these assays?
EPAC2 antag: 79µM*; EPAC1 ag val: inconclusive

Results for C[C@@H]1CCC(=O)N(CC[C@H](Oc2ccccc2)c2ccccc2)CC1 ?
EPAC2 antag: 79µM*; EPAC1 ag val: -19%

Results for CCCCCCCC/C=C\C/C=C\C/C=C\CCCC(=O)NCCO ?
EPAC2 antag: -21%[11.4 µM]; EPAC1 ag val: -33%

How did CCCCCCCCCCCCCCCC(=O)O[C@H]1[C@@H](O)[C@@H](O)[C@@H]([C@H](NC(=O)[C@@H]2C[C@@H](CCC)CN2C)[C@H](C)Cl)O[C@@H]1SC do in these assays?
EPAC2 antag: -5%; EPAC1 ag val: -195%

What do the screens show for `CC(=O)c1ccc2c(c1)N(CCCN1CCN(CCO)CC1)c1ccccc1S2`?
EPAC2 antag: 54%; EPAC1 ag val: 7%

How did C[C@@H](O)[C@H]1C(=O)N2C(C(=O)[O-])=C(SC3Cn4cnc[n+]4C3)[C@H](C)[C@H]12 (stereo partly specified) do in these assays?
EPAC2 antag: 1%; EPAC1 ag val: -1%

Bioassay records (PubChem)
